# Assay results from PubChem BioAssay (EPA / NIEHS).
# Results filed as inconclusive are left out. Activity calls are given as the source filed them. How the source made its calls: active means hit-call score of the fitted dose curve at least 0.9, where 1 is the maximum; inconclusive means response in the unintended direction; inactive means score below 0.9.
# Columns and labels:
# [1] = target: Cellular tumor antigen p53 (Homo sapiens) (UniProt P04637); assay: TOX21_p53_BLA_p5_ratio: Tox21 HCT-116 p53 Agonism Beta-lactamase Assay, Ratio, Phase 5 (AID 2283599)
# Chain of Cellular tumor antigen p53 (Homo sapiens) (P04637 whole entry, looked up): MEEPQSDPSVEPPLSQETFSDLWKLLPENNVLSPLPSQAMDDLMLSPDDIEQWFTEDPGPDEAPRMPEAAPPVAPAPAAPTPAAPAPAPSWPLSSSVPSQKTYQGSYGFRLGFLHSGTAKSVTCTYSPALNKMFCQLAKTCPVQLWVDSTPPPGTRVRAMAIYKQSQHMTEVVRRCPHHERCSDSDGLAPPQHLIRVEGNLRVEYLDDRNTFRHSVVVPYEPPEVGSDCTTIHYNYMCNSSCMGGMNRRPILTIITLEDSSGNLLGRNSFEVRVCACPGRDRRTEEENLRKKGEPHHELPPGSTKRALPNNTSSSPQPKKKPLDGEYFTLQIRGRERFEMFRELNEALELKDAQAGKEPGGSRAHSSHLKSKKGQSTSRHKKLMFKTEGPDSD
# Procedure, shortened: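 HCT-116 p53-bla cells (4000/well) plated 5 h, dosed with compound (217-fold DMSO dilution) for 16 h at 37 C; CCF4-AM substrate 2 h at room temperature. Activity is the 460/530 nm emission ratio (405 nm excitation), fitted in gain-of-signal direction versus DMSO.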
# [2] = TOX21_p53_BLA_p4_viability: Viability Assessment in the Tox21 HCT-116 p53 Agonism Beta-lactamase Assay, Phase 4 (AID 2283597);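 further: hits lower the luminescence signal meaning cytotoxicity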
# Procedure, shortened: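 4000 HCT116 cells per well; 5 h attachment; compounds from DMSO, 217-fold dilution; 16 h at 37C. Then CCF4-AM, 2 h RT, followed by CellTiter-Glo, 30 min RT, luminescence. Decrease = cytotoxicity.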
# [3] = TOX21_p53_BLA_p5_viability: Viability Assessment in the Tox21 HCT-116 p53 Agonism Beta-lactamase Assay, Phase 5 (AID 2283600)
# Procedure, shortened: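 Decreased CellTiter-Glo luminescence denotes lost viability. Exposure: 16 h at 37C, 5% CO2, with compounds from DMSO stocks diluted 217-fold in wells of 4000 cells.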
# [4] = target: Cellular tumor antigen p53 (Homo sapiens) (UniProt P04637); assay: TOX21_p53_BLA_p3_ratio: Tox21 HCT-116 p53 Agonism Beta-lactamase Assay, Ratio, Phase 3 (AID 2283596)
# Procedure, shortened: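 Cells were seeded at 4000/well, rested 5 h at 37C, then dosed with DMSO compound solutions (217-fold dilution) for 16 h. CCF4-AM substrate was loaded for 2 h at room temperature, and the 460/530 nm emission ratio was fitted for gain of signal versus DMSO.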
# [5] = target: Cellular tumor antigen p53 (Homo sapiens) (UniProt P04637); assay: TOX21_p53_BLA_p4_ratio: Tox21 HCT-116 p53 Agonism Beta-lactamase Assay, Ratio, Phase 4 (AID 2283601)
# Procedure, shortened: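 HCT-116 p53 beta-lactamase reporter cells (4000/well) preincubated 5 h, then compound (217-fold dilution of DMSO stock) for 16 h at 37C. CCF4-AM substrate added 2 h at room temperature; 460/530 nm emission ratio fitted upward versus DMSO.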
structure (smiles),measurement,setting,value
CCCCCCCCCC(C)=O,outcome,[1],inactive
C=CCCCCCCCCC=O,outcome,[2],inactive
same,outcome,[1],inactive
same,outcome,[3],inactive
CC(C)c1cc(C(C)C)cc(C(C)C)c1,outcome,[4],inactive
same,outcome,[2],inactive
same,outcome,[5],inactive
O=S(=O)(O)c1ccc(Nc2nc(Nc3ccc(C=Cc4ccc(Nc5nc(Nc6ccc(S(=O)(=O)O)cc6)nc(N(CCO)CCO)n5)cc4S(=O)(=O)O)c(S(=O)(=O)O)c3)nc(N(CCO)CCO)n2)cc1,AC50,[4],41.3 µM (active)
same,AC50,[1],42.6 µM (active)
same,AC50,[5],37.1 µM (active)
NC(=O)Nc1ccccc1,outcome,[4],inactive
same,outcome,[2],inactive
same,outcome,[1],inactive
same,outcome,[5],inactive
Nc1ccnc(=O)[nH]1,outcome,[2],inactive
same,outcome,[3],inactive
CC(C)C(=O)OCCOc1ccccc1,outcome,[4],inactive
same,outcome,[1],inactive
same,outcome,[3],inactive
same,outcome,[5],inactive
O=C(OCCc1ccccc1)c1ccccc1,outcome,[4],inactive
same,outcome,[2],inactive
same,outcome,[1],inactive
same,outcome,[5],inactive
Cc1cccc(C(C)(C)C)c1O,outcome,[4],inactive
same,outcome,[2],inactive
same,outcome,[1],inactive
same,outcome,[3],inactive
same,outcome,[5],inactive
CC1=CC=C(C(C)C)CC1,outcome,[1],inactive
same,outcome,[3],inactive
O=C1CCCCCCCCCCC1,outcome,[4],inactive
same,outcome,[3],inactive
same,outcome,[5],inactive
CC(CC=O)CC(C)(C)C (stereo not given),outcome,[4],inactive
same,outcome,[2],inactive
same,outcome,[5],inactive
CO[Si](C)(C)OC,outcome,[2],inactive
same,outcome,[1],inactive
same,outcome,[3],inactive
same,outcome,[5],inactive
CC1CC(=O)CC(C)(C)C1 (stereo not given),outcome,[4],inactive
same,outcome,[1],inactive
same,outcome,[3],inactive
same,outcome,[5],inactive
CCCCc1ccc(Cl)cc1,outcome,[4],inactive
same,outcome,[2],inactive
same,outcome,[3],inactive
same,outcome,[5],inactive
CC1=CC(C)C(C=O)CC1 (stereo not given),outcome,[4],inactive
same,outcome,[1],inactive
same,outcome,[5],inactive
CC1=C(O)C(=O)C(C)O1 (stereo not given),outcome,[1],inactive
same,outcome,[3],inactive
COC(C=C(C)CCC=C(C)C)OC,outcome,[4],inactive
same,outcome,[1],inactive
same,outcome,[3],inactive
same,outcome,[5],inactive
CCCCOCC(C)O (stereo not given),outcome,[4],inactive
same,outcome,[1],inactive
same,outcome,[3],inactive
CCCCNS(=O)(=O)c1ccc(C)cc1,outcome,[4],inactive
same,outcome,[2],inactive
same,outcome,[1],inactive
same,outcome,[5],inactive
